Our source for the Inhibition values is ChEMBL document CHEMBL4296182, “CO-ADD screening of NIH NCI Diversity Set V”.

Structures are written as SMILES. Potency and affinity values are given separately.

The subject of the test is Cryptococcus neoformans. The note with it: Concentration 20 uM; ASSAY_TEST Inhibition of Fungal Growth; detection method Resazurin; Absorption (OD600-OD570); plate type 384well; NBS; CORNING #3640. In general terms: Alamar Blue is a resazurin reagent that responds to reducing activity.
The term Inhibition denotes the relative decrease from the control value, in per cent. As to `CC1(C)C2CCC(CN=C(N)CSS(=O)(=O)O)C1C2` (configuration not stated), the Inhibition is recorded as -13.54%.

For the compound `C[C@@H]1C[C@H]2OC(=O)[C@@]3(C)CCC[C@@](C)([C@@H]23)[C@@]1(O)CCc1ccoc1`, the Inhibition is -1.32%.

`c1cc(-n2nnc3cnccc32)ccn1`: the Inhibition is listed as -8.76%.

As to `Cn1c(=O)c2c(nc(N3CCOCC3)n2C)n(C)c1=O`, the Inhibition is given as -9.23%.

On to `CC(=O)Oc1ccc(OC(C)=O)c2c1CC1(C)OC1(C)C2` (configuration not stated), for which the Inhibition is listed as -11.66%.

As for `COc1cnc(SC)nc1Nc1ccc(C#N)cc1`, the Inhibition is -3.99%.

Take `CCN(CC)C(=O)Cn1ccc(NC(C)=O)nc1=O`: the Inhibition was -8.8%.

`O=C1c2ccccc2C(=O)c2[nH]cnc21`: the Inhibition was determined as 21.89%.

As to `S=C(Nc1ccccc1)Nc1nccs1`, the Inhibition worked out at 1.13%.

Turning to `O=c1[nH]cc(Cl)cc1Cl`, the Inhibition was 0.46%.

`CC(=O)Nc1ccc(S(=O)(=O)N/N=c2/sc3ccccc3n2C)cc1N`: the Inhibition was -8.3%.

As for `Oc1ccc(N/C(S)=N/c2ccccc2)cc1`, the Inhibition is 2.65%.

For the compound `CC(C)COc1nc2c(c(=O)n(C)c(=O)n2C)n1C`, the Inhibition is given as -14.97%.

For the compound `Cc1ccc(S(=O)(=O)CCOC(=O)CNC(=O)OCc2ccccc2)cc1`, the Inhibition is reported as -8.5%.

With `N#CC1=C(Nc2ccccc2Cl)SC(c2ccccc2O)NC1=O` (configuration not stated), the Inhibition is listed as -3.28%.

For the compound `CC(C)(C)CC(C)(C)n1nnnc1N`, the Inhibition is listed as -5.24%.

Take `c1ccc(Sc2ncccn2)nc1`: the Inhibition is -10.47%.

With `Cc1ccc(/N=N/c2ccc(N)cc2C)c(S(N)(=O)=O)c1`, the Inhibition is given as -0.55%.

With `CC(=C/c1ccccc1)/C=C1/NC(=S)NC1=O`, the Inhibition is recorded as -5.48%.

As to `Cc1cn(C2CC(O)C(CO)O2)c(=O)n(Cc2ccccc2)c1=O` (configuration not stated), the Inhibition is -13.31%.

Regarding `COC1OCC(O)C(NC(=O)N(C)N=O)C1O` (configuration not stated), the Inhibition is on record as -2.94%.

With `Cc1cccc2cc3cccc(C)c3nc12`, the Inhibition is recorded as -5.61%.

For the compound `O=C(Nc1ccc(NC(=O)c2ccncc2)cc1)c1ccncc1`, the Inhibition is recorded as -0.9%.

In the case of `COc1cc(NC(=O)CCl)ccc(=O)c1`, the Inhibition is -8.46%.

In the case of `O=[N+]([O-])c1ccc(-c2ncc(-c3ccc(Br)cc3)o2)cc1`, the Inhibition is -3.69%.

`COc1ccc(Cc2nnc(SC)n2-c2ccc(F)cc2)cc1OC`: the Inhibition is reported as -3.12%.

Turning to `O=C(Oc1ccccc1)c1cccc2cccc(C(=O)Oc3ccccc3)c12`, the Inhibition is on record as -3.03%.

As to `N#Cc1ccc(NC2c3ccccc3CC2O)cc1` (configuration not stated), the Inhibition is reported as 8.31%.

For the compound `COc1cc2c(c3c1c(=O)c1cccc(F)c1n3C)C=CC(C)(C)O2`, the Inhibition was -11.93%.

Take `CC(C)(C)C(=O)/C=C/c1ccc(Oc2ccccc2)cc1`: the Inhibition is -10.02%.

Take `Cc1cnc2cc(Cl)ccc2c1SCC(=O)O`: the Inhibition is -9.96%.

`O=C(Nc1ccc(F)cc1)OCCOc1ccc([N+](=O)[O-])cc1`: the Inhibition is recorded as -9.23%.

Regarding `NC(=O)c1ccc(Oc2ccc(C(N)=O)cc2)cc1`, the Inhibition was -7.62%.

Regarding `CCSc1ncc(CO)c(N)n1`, the Inhibition came out at 1.67%.

Consider `CCN(CC)CCN1C(=O)c2cccc3cc(N)cc(c23)C1=O`, for which the Inhibition was -5.58%.

With `CC(C)(C)N1CC(OC(N)=O)C1`, the Inhibition is reported as -9.34%.

On to `NC(=O)/C(=C\c1ccncc1)c1cccc2ccccc12`, for which the Inhibition is -6.45%.
